Screening results: PubChem, National Center for Advancing Translational Sciences (NCATS)
ALDH1A1 block = inhibitors of human aldehyde dehydrogenase 1A1. Purified ALDH1A1, NADH fluorescence, propionaldehyde substrate. Potency, µM (titrated, usually from 75.3 µM), for inactives: at the highest dose activity, negative = inhibition, hits mostly inhibitors. hit rate 7.3% among 220,000. AID 1030;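 also: potency is read from the fitted curve at half-maximal effect; plate controls were no enzyme wells and a reference inhibitor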
LMNA splice mod = changes lamin A minigene splicing in HeLa cells. HeLa LMNA splicing GFP/RFP minigene ratio, 48 h. Potency, µM (highest dose often 46.1 µM), without a hit: at the top dose ratio change, negative = inhibition, most hits filed as inhibitors. hit rate 0.01% among 200,000. AID 1487; active = well fitted inhibition curve with a large enough effect in the signal ratio, with a control signal flat, not every such curve was filed as active; inconclusive = small, poorly fitted or top-dose-only effect, or effect the other way, or a change in a side signal; the % refers to the signal ratio; also: potency is read from the fitted curve at half-maximal effect
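S3 HeLa stable clones carrying a lamin A-EGFP splicing minigene plus DsRed2 were seeded at 600 cells/well in Opti-MEM with 2% FBS, pin-dosed and incubated 48 h at 37°C. Acumen cytometry (488 nm) gave the GFP/RFP total-intensity ratio.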
PNC assembly inh = inhibitors of perinucleolar compartment assembly | hit rate 3.1% among 140,000 | PC3M PTB-GFP, PNC prevalence imaging, 16 h; stronger effect = lower value | activity change (PNC), negative = inhibition, % at 10 µM | AID 2417;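 active = readout at or below -70, meaning at least 70% loss of cells showing the perinucleolar compartment, a nuclear body marking cancer cells; inconclusive = readout between -30 and a set limit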;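 also: plate controls were DMSO wells for no effect and camptothecin positive control wells for full effect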
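Compounds are pinned in duplicate onto adhered PC3M cells stably expressing GFP-tagged PTB and incubated 16 h at 37 C. Cells are then fixed, nuclei stained with Hoechst, and PNC-positive cells counted.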
12-hLO inh = 12-hLO (ALOX12) enzyme inhibition; AID 1452; Potency, µM (titrated, usually from 57.1 µM), inactives show at the highest dose activity change, negative = inhibition, actives largely listed as inhibitors; purified 12-hLO, xylenol orange hydroperoxide absorbance; hit rate 0.12% among 150,000; active = well fitted inhibition curve with a large enough effect; inconclusive = small, poorly fitted or top-dose-only effect; also: potency is read from the fitted curve at half-maximal effect; nearly all actives have a fitted effect of over 55% in size
Target sequence (P18054 whole entry, looked up): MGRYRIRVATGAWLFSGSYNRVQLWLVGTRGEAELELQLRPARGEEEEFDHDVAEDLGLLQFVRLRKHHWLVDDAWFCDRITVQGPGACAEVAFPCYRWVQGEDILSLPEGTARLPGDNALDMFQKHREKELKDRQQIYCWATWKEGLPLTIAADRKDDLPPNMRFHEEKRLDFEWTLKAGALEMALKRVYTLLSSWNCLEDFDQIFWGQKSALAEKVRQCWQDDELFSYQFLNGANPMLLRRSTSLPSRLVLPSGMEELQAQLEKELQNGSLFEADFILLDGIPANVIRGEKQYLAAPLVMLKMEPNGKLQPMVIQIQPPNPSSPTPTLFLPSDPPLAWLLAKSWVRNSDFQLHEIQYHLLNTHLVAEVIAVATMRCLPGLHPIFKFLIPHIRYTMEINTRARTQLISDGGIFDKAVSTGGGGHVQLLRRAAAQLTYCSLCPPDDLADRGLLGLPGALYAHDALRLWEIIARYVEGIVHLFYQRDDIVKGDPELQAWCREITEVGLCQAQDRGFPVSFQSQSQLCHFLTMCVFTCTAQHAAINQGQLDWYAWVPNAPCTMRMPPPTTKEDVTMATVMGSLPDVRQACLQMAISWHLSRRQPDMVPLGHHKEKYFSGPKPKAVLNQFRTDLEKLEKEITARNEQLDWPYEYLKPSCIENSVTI
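Purified human 12hLO (150 nM final) was preincubated with compounds for 15 min at room temperature in 25 mM Hepes pH 7.0, 0.01% Triton X-100, then reacted with 40 uM arachidonic acid for 30 min. Hydroperoxide was detected with ferrous iron/xylenol orange.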
HPGD block = HPGD (human) dehydrogenase inhibition. Potency, µM, for inactives: at the top dose activity change, negative = inhibition, usual class: inhibitors. purified HPGD, NADH fluorescence kinetic, PGE2 substrate. hit rate 4.3% among 150,000. P15428; also: potency is read from the fitted curve at half-maximal effect
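20 nM HPGD preincubated 15 min at room temperature with compound in 50 mM Tris-HCl pH 8, 0.01% Tween 20. Started with 1 mM NAD+ and 30 uM prostaglandin E2; NADH fluorescence (360/450 nm) read 5 times over 30-s intervals, last minus first.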
* hit, by the source's call; [ ] = dose if it differs, or a comment. An excerpt weighted towards active compounds, which were near 10% of everything screened. Unless noted, calls follow the shape of the dose curve; as a rule, active = well fitted inhibition curve with a large enough effect (not every such curve was filed as active); inconclusive = small, poorly fitted or top-dose-only effect, or another doubt; inactive = no such curve, though single readings can be large or run the other way. Unless noted, % is scaled to controls: 0 for no effect and ±100 for the full control effect.

Results for COc1ccc(NC(=O)CCCn2c(=O)c3sccc3n(Cc3cccc(C)c3)c2=O)cc1 ?
ALDH1A1 block: 2µM*; LMNA splice mod: -6%; PNC assembly inh: -16; 12-hLO inh: 1%; HPGD block: -4%

Results for CC(C)(C)N1CSC(=S)N(Cc2ccccc2)C1 ?
ALDH1A1 block: 32µM*

What do the screens show for `COc1ccc(C/C(C)=N/NC(=O)c2ccc(Cl)cc2)cc1`?
ALDH1A1 block: 7.1µM*; LMNA splice mod: 2%[46 µM]

Results for N#C/C(=C(/O)c1ccco1)c1nc2ccccc2s1 ?
ALDH1A1 block: 1%; LMNA splice mod: inconclusive; PNC assembly inh: 101; 12-hLO inh: 4%; HPGD block: -17%

What do the screens show for `CN(C)S(=O)(=O)c1cccc(-c2nnc(SCc3cc(Cl)cc4c3OCOC4)n2N)c1`?
ALDH1A1 block: 25µM*; LMNA splice mod: 1%; PNC assembly inh: -13; 12-hLO inh: -12%; HPGD block: 7.1µM*

How did COc1cccc(C2C(C(=O)Nc3ccccc3)=C(C)N=c3s/c(=C/c4ccc(OCC(=O)O)cc4)c(=O)n32)c1 (stereo unspecified) do in these assays?
ALDH1A1 block: -12%; LMNA splice mod: -5%; PNC assembly inh: -2; 12-hLO inh: -2%; HPGD block: -23%

How did CCOC(=O)N=Nc1c(O)n(Cc2ccccc2)c2ccccc12 do in these assays?
ALDH1A1 block: 8.9µM*

Results for COC(=O)C(C)c1ccc(C(=O)c2cccs2)cc1 (stereo unspecified) ?
ALDH1A1 block: -2%; 12-hLO inh: -4%; HPGD block: 14µM*

Results for CC1CCC/C(=N/NC(=O)c2ccccc2-n2cccc2)C1 (stereo unspecified) ?
ALDH1A1 block: inconclusive; LMNA splice mod: -5%; PNC assembly inh: -109*; 12-hLO inh: 3%; HPGD block: 4%

What do the screens show for `CC1(C)OC(c2ccccc2)=C/C(=C/C=C2C(=O)c3ccccc3C2=O)O1`?
ALDH1A1 block: -15%

What do the screens show for `C/C(=N\S(=O)(=O)c1ccc(C)cc1)N(C)C`?
ALDH1A1 block: 11%

Results for CCN(CC)C(=O)c1ccc2c(c1[N+](=O)[O-])C(=O)c1ccccc1C2=O ?
ALDH1A1 block: 9%; LMNA splice mod: -4%; PNC assembly inh: -82*; 12-hLO inh: -1%; HPGD block: inconclusive

Results for NCCCCNS(=O)(=O)c1ccc2c(Cl)cccc2c1 ?
ALDH1A1 block: -10%; 12-hLO inh: -5%; HPGD block: -10%

Results for O=C(COC(=O)c1ccccc1)Nc1cccc(S(=O)(=O)NC2=NCCCCC2)c1 ?
ALDH1A1 block: 6%; LMNA splice mod: 1%; PNC assembly inh: -23; 12-hLO inh: 4%; HPGD block: -9%

How did COc1ccc(CN2CCCC(CNC(=O)c3ccc(F)cc3)C2)c(C)c1C (stereo unspecified) do in these assays?
ALDH1A1 block: -15%; LMNA splice mod: -6%[46 µM]

How did Cc1c(N=NC2=C(O)CC(C)(C)CC2=O)c(=O)n(-c2ccccc2)n1C do in these assays?
ALDH1A1 block: 10µM*; LMNA splice mod: 5%[46 µM]

What do the screens show for `Cn1cc(C(=O)NCc2ccccc2)c(=O)c2cc(S(=O)(=O)N3CCCCCC3)ccc21`?
LMNA splice mod: -2%[46 µM]

What do the screens show for `O=C(N/N=C/c1ccc(Cl)cc1Cl)C1CCN(c2ncc(C(F)(F)F)cc2Cl)CC1`?
ALDH1A1 block: 3.5µM*; LMNA splice mod: 3%; PNC assembly inh: 97; 12-hLO inh: 1%; HPGD block: -22%

What do the screens show for `CCOC(=O)N1CCC(NC(=O)C2CCC(CNS(=O)(=O)c3ccc(OC)cc3)CC2)CC1` (stereo unspecified)?
ALDH1A1 block: -8%; LMNA splice mod: inconclusive; PNC assembly inh: 4; 12-hLO inh: -4%; HPGD block: -4%

What do the screens show for `CC(Oc1ccccc1Cl)C(=O)N1CCOCC1` (stereo unspecified)?
ALDH1A1 block: inconclusive; LMNA splice mod: 21%; PNC assembly inh: 12; 12-hLO inh: -5%; HPGD block: 28µM*

What do the screens show for `CCN(CC)CCCn1c(-c2ccccc2)nc2c(N3CCOCC3)nc(C)nc21`?
ALDH1A1 block: inconclusive; 12-hLO inh: 1%; HPGD block: inconclusive

Results for Cc1ccc(N2C(=O)CS(=O)(=O)C23C(=O)N(C)c2ccccc23)cc1F (stereo unspecified) ?
LMNA splice mod: 10%[46 µM]

How did CCCCNC(=S)Nc1ccc2cn[nH]c2c1 do in these assays?
ALDH1A1 block: -1%; LMNA splice mod: -12%; PNC assembly inh: -84*; 12-hLO inh: -6%; HPGD block: -12%

What do the screens show for `COCCN(CC(=O)NCc1ccc2c(c1)OCO2)C(=O)CCC(=O)Nc1nccs1`?
ALDH1A1 block: 6%; LMNA splice mod: 0%; PNC assembly inh: -100*; 12-hLO inh: 2%; HPGD block: -10%

How did Cc1cc(C(C#N)c2ccccc2F)n2ncnc2n1 (stereo unspecified) do in these assays?
ALDH1A1 block: 16µM*

Results for O=C(CSc1ncnc2nc[nH]c12)Nc1nnc(SCc2ccc(Cl)c(Cl)c2)s1 ?
ALDH1A1 block: -2%; LMNA splice mod: inconclusive

Results for O=S(=O)(Nc1ccc(-c2ccc(N3CCCC3)nn2)cc1)c1ccc(Br)cc1 ?
LMNA splice mod: 22%[46 µM]

Results for CC1(c2ccccc2)NC(=O)N(CC(=O)NC(=O)NC2CCCC2)C1=O (stereo unspecified) ?
ALDH1A1 block: 13µM*; LMNA splice mod: -10%; PNC assembly inh: 31; 12-hLO inh: 4%; HPGD block: -10%

What do the screens show for `COc1ccccc1CNC(=O)Cn1c(-c2cccs2)cc2cc(F)ccc21`?
LMNA splice mod: 4%[46 µM]

Results for Oc1c(Br)cc(Br)cc1/C=N/NC(=S)N[C@H]1CC2C=CC1C2 (stereo partly specified) ?
ALDH1A1 block: 13µM*; LMNA splice mod: inconclusive

Results for OC[C@@H]1O[C@@H](n2cnc3c(NC4CCCCC4)ncnc32)[C@@H](O)[C@H]1O ?
12-hLO inh: -6%

How did O=C(O)c1cc(NN=Nc2ccc(Br)cc2)cc([N+](=O)[O-])c1 do in these assays?
ALDH1A1 block: 6.3µM*
